hcDAF12 agonist – H. contortus DAF-12 nuclear receptor activators, primary screen, cell-based, luminescence, HEK293, lit1-tk-luc reporter; AID 652067, 2013; activation, % at 6.8 µM; HEK293 hcDAF-12 lit1-tk-luc reporter; 0% DMSO, 100% Δ7-dafachronic acid; 370,000 compounds, 1.4% hits;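 active = activation above the mean of all tested compounds plus 3 SD, cut at about 5.5% in these data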;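 note: 100% = response to 3 µM Δ7-dafachronic acid high control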
PolyA inhibitor – polyadenylation inhibitors in yeast reporter cells, primary screen, luminescence, S. cerevisiae | S. cerevisiae SKY197-pL101 polyadenylation reporter, beta-gal luminescence; efflux-impaired pdr1/pdr3 knockout yeast; score 100 = 6 SD above DMSO | activity score, % at 12 µM | 300,000 compounds, 0.02% hits;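 active = lowest replicate activity score at least 50, where 100 means six control SD above control mean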;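 note: yeast exposed to compound for 9 h at 30 °C; higher score means more reporter readthrough which indicates perturbed polyadenylation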
ssDAF-12 act – S. stercoralis DAF-12 nuclear receptor activators, primary screen, cell-based, luminescence, HEK293, GRIP1 co-expression, lit1-tk-luc | HEK293 ssDAF-12/GRIP1 lit1-tk-luc reporter; % of 3 µM dafachronic acid response | 370,000 compounds, 1% hits | Nuclear hormone receptor DAF-12 (Strongyloides stercoralis) | activation, % at 6.8 µM | AID 652126, 2013;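 active = activation above the mean over all tested compounds plus 3 SD, cut at about 0.9% in these data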;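 note: 0% = DMSO-only wells and 100% = 3 µM delta7-dafachronic acid wells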
DAX1 inh-1 – DAX1 (NR0B1) inhibitors on StAR promoter, primary screen, cell-based, luminescence, SF-1 (NR5A1), full-length DAX-1; inhibition, % at 6.8 µM; HEK293T StAR-luciferase reporter, SF-1/DAX-1 repression relief; 370,000 compounds, 1.1% hits;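 active = inhibition above the mean over all tested compounds plus 3 SD, cut at about 3.6% in these data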;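 note: 0% = DAX-1 cells with DMSO and 100% = cells lacking DAX-1 with DMSO; higher inhibition means more luminescence from relief of DAX-1 repression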
hgDAF-12 ag – H. glycines DAF-12 receptor agonists, primary screen, cell-based, luminescence, HEK293, GAL4 fusion, UAS-luciferase; activation, % at 6.8 µM; HEK293 GAL4-hgDAF12 UAS-luciferase reporter, agonist luminescence; normalized to butyrate control; 370,000 compounds, 1.8% hits;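 active = activation above a cutoff set at the mean of all screened compounds plus 3 SD, cut at about 10% in these data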;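 note: 0% = DMSO wells and 100% = sodium butyrate wells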
DAX1 inh-2 – DAX1 (NR0B1) inhibitors, primary screen, cell-based, HEK293, Gal4-DAX1, luciferase luminescence; 340,000 compounds, 0.99% hits; HEK293 Gal4-DAX1 luciferase reporter; AID 504766, 2011; inhibition, % at 6.75 µM; Nuclear receptor subfamily 0 group B member 1 (Homo sapiens), P51843;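 active = inhibition above the mean over all tested compounds plus 3 SD, cut at about 4.2% in these data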;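 note: 0% = DAX1-transfected cells with DMSO and 100% = empty-vector control cells with DMSO; inhibition shows as a rise in luminescence from relieved DAX1 repression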
DAX1 conf – DAX1 (NR0B1) inhibitors relieving SF-1 repression, confirmation, cell-based, luminescence, HEK293T, full-length DAX-1, SF-1 activated StAR promoter; shares compounds with DAX1 inh-1; inhibition, % at 6.8 µM; 2,400 compounds, 87% hits; HEK293T StAR-promoter luciferase reporter, SF-1/DAX-1 repression; AID 652134, 2013;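 active = inhibition above the average of every tested compound plus 3 SD, cut at about 3.8% in these data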;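 note: 0% = DAX-1 cells with DMSO and 100% = no DAX-1 control cells with DMSO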
Target sequence (P51843 whole entry, looked up): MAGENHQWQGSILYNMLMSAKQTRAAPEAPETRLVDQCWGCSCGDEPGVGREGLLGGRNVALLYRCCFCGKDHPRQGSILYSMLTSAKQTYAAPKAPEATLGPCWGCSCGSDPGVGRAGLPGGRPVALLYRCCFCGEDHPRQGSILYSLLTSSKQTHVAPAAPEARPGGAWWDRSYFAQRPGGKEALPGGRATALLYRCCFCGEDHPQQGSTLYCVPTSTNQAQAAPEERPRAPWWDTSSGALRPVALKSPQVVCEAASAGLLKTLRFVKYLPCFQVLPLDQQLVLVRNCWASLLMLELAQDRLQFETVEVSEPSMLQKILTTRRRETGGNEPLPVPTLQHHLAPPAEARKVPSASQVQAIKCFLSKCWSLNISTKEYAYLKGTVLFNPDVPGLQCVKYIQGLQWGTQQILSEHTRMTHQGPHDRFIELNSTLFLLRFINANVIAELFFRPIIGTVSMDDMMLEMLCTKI
SF1 AF2mut Luc – StAR reporter signal changes without DAX1, counter-screen for DAX1 inhibitor project, cell-based, luminescence, AF-2 mutant SF-1, transactivation; 2,400 compounds, 78% hits; shares compounds with DAX1 inh-1; HEK293 StAR-luciferase, SF-1 AF2 mutant; inhibition, % at 6.8 µM;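 active = inhibition above the mean of all tested compounds plus 3 SD, cut at about 3% in these data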;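 note: 0% = DAX-1 transfected cells with DMSO and 100% = cells without DAX-1 with DMSO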
The depositor's hits bear a star. A selection: hits, their analogues and other compounds. The true share with any hit is near 4.1%.

For O=C(Nc1ccc(F)cc1)OCc1cn(Cc2ccccc2C(F)(F)F)nn1 the results were hcDAF12 agonist -2, ssDAF-12 act -1, DAX1 inh-1 -1 and hgDAF-12 ag 2.
Screening Cc1ccc(C(=O)Nc2ccncc2)c(Cl)c1 returned hcDAF12 agonist -1, PolyA inhibitor -15, ssDAF-12 act -1, DAX1 inh-1 -1, hgDAF-12 ag 2 and DAX1 inh-2 -2.
Screening Cc1ccsc1C(=O)OCC(=O)N1CCc2ccccc2C1 returned hcDAF12 agonist 2, PolyA inhibitor 1, ssDAF-12 act 0, DAX1 inh-1 6.9*, hgDAF-12 ag 11*, DAX1 inh-2 2, DAX1 conf 13* and SF1 AF2mut Luc 5.9*.
`COc1c(C=O)c2c(c(OC)c1OC)-c1ccc(OC)c(=O)cc1C(NC(C)=O)CC2` (stereo not given) gave hcDAF12 agonist 2, ssDAF-12 act 0, DAX1 inh-1 5.1*, hgDAF-12 ag -4, DAX1 inh-2 -1, DAX1 conf 21* and SF1 AF2mut Luc -8.
COc1ccccc1CNC(=O)COC(=O)c1ccc(Cl)c(N)c1 was read as hcDAF12 agonist 1, PolyA inhibitor -2, ssDAF-12 act -1, DAX1 inh-1 0, hgDAF-12 ag -1 and DAX1 inh-2 1.
Cc1ccc(C(=O)NCCC(=O)N2CCOCC2)cc1 was read as hcDAF12 agonist 4, PolyA inhibitor 10, ssDAF-12 act 0, DAX1 inh-1 10*, hgDAF-12 ag 9, DAX1 inh-2 1, DAX1 conf 6.3* and SF1 AF2mut Luc 3.3*.
Screening Cc1ccc(-c2nnc(N)s2)cc1 returned hcDAF12 agonist -1, PolyA inhibitor -2, ssDAF-12 act 1, DAX1 inh-1 1, hgDAF-12 ag 7 and DAX1 inh-2 2.
Cc1nn2c(=O)cc(COC(=O)c3c(F)cccc3Cl)nc2s1 was read as hcDAF12 agonist 1, ssDAF-12 act 0, DAX1 inh-1 8.6*, hgDAF-12 ag 8, DAX1 inh-2 2, DAX1 conf 6.4* and SF1 AF2mut Luc 6.2*.
For CCOC(=O)c1cnc2c(-c3ccccc3)cnn2c1N the results were hcDAF12 agonist 4, PolyA inhibitor -22, ssDAF-12 act 0, DAX1 inh-1 5.6*, hgDAF-12 ag 12*, DAX1 inh-2 4, DAX1 conf 17* and SF1 AF2mut Luc 12*.
O=C(CCS(=O)(=O)c1ccccc1)NC1CCCCC1 was read as hcDAF12 agonist 0, PolyA inhibitor 13, ssDAF-12 act -1, DAX1 inh-1 4.7*, hgDAF-12 ag 3, DAX1 inh-2 0, DAX1 conf 5.8* and SF1 AF2mut Luc 4.0*.
For Cn1c(COc2ccccc2)nnc1SCC(=O)Nc1ccccc1-c1ccccc1 the results were hcDAF12 agonist -4, ssDAF-12 act -1, DAX1 inh-1 -2 and hgDAF-12 ag 1.
Screening O=c1oc2cc(O)ccc2cc1-c1nc2ccccc2o1 returned hcDAF12 agonist 3, ssDAF-12 act 0, DAX1 inh-1 5.4*, hgDAF-12 ag 9, DAX1 conf 6.4* and SF1 AF2mut Luc 3.3*.
Screening Cc1ccsc1/C=N/n1c(-c2ccccc2)n[nH]c1=S returned hcDAF12 agonist 0, PolyA inhibitor -28, ssDAF-12 act -1, DAX1 inh-1 0, hgDAF-12 ag 2 and DAX1 inh-2 0.
CC(C)Sc1nnc(NC(=O)c2ccc3c(c2)OCO3)s1 was read as hcDAF12 agonist 0, PolyA inhibitor -6, ssDAF-12 act 1, DAX1 inh-1 5.3*, hgDAF-12 ag 4, DAX1 inh-2 1, DAX1 conf 7.7* and SF1 AF2mut Luc 4.4*.
`O=C(Nc1ccc(NC(=O)C2CC2)cc1)c1cccs1` gave hcDAF12 agonist 2, PolyA inhibitor -7, ssDAF-12 act 0, DAX1 inh-1 7.1*, hgDAF-12 ag 7, DAX1 inh-2 1, DAX1 conf 8.3* and SF1 AF2mut Luc 5.3*.
For O=C(Nc1ccc(C(=O)N2CCCCC2)cc1)C1=CSCCO1 the results were hcDAF12 agonist 1, PolyA inhibitor 3, ssDAF-12 act 1, DAX1 inh-1 6.2*, hgDAF-12 ag 5, DAX1 inh-2 3, DAX1 conf 4.7* and SF1 AF2mut Luc 2.
`CSc1ccc(C2C(C(=O)c3ccco3)=C(O)C(=O)N2c2nnc(SC)s2)cc1` (stereo not given) gave hcDAF12 agonist 4, PolyA inhibitor 4, ssDAF-12 act -1, DAX1 inh-1 6.4*, hgDAF-12 ag 12*, DAX1 inh-2 -1, DAX1 conf 3 and SF1 AF2mut Luc 3.1*.
Screening COC(=O)C[C@H]1C[C@@H]2c3cc(NS(=O)(=O)c4ccc(OC)cc4)ccc3O[C@@H]2[C@H](CO)O1 returned hcDAF12 agonist -2, ssDAF-12 act -1, DAX1 inh-1 -1, hgDAF-12 ag 1 and DAX1 inh-2 4.
COc1ccccc1CNc1ccc2c(c1)OC[C@H](CC(C)C)NS2(=O)=O was read as hcDAF12 agonist 1, ssDAF-12 act -1, DAX1 inh-1 0 and hgDAF-12 ag 2.
Cc1ccc(NC(=O)N2CCCCCC2)cc1C was read as hcDAF12 agonist 3, PolyA inhibitor -4, ssDAF-12 act 0, DAX1 inh-1 5.9*, hgDAF-12 ag 5, DAX1 inh-2 2, DAX1 conf 8.1* and SF1 AF2mut Luc 5.4*.

Screening results from PubChem BioAssay.
